Reference: PMC5540273 (PLoS ONE, 2017)

How the values were obtained:
Settings in all cases: concentration: 1 μM, replicates: in singlicate; n = 1
NEK3 = tested on: NEK3
NEK4 = tested on: NEK4
NEK5 = tested on: NEK5
NEK6 = tested on: NEK6
NEK7 = tested on: NEK7
NEK9 = tested on: NEK9
NIK = tested on: T1, NIK
T1 construct: gene MAP3K14

NIM1 = tested on: T2, NIM1
T2 construct: gene MGC42105

NLK = tested on: NLK
OSR1 = tested on: T3, OSR1
T3 construct: gene OXSR1

PAK1 = tested on: PAK1
PAK2 = tested on: PAK2
PAK3 = tested on: PAK3
PAK4 = tested on: PAK4
PAK6 = tested on: PAK6
PAK7 = tested on: PAK7
PCTK1 = tested on: T4, PCTK1
T4 construct: gene CDK16

PCTK2 = tested on: T5, PCTK2
T5 construct: gene CDK17

PCTK3 = tested on: T6, PCTK3
T6 construct: gene CDK18

PDGFRA = tested on: PDGFRA
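Also: KINOMEscan kinase panel screen.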

SMILES	%Inh (NEK3) [%]	%Inh (NEK4) [%]	%Inh (NEK5) [%]	%Inh (NEK6) [%]	%Inh (NEK7) [%]	%Inh (NEK9) [%]	%Inh (NIK) [%]	%Inh (NIM1) [%]	%Inh (NLK) [%]	%Inh (OSR1) [%]	%Inh (PAK1) [%]	%Inh (PAK2) [%]	%Inh (PAK3) [%]	%Inh (PAK4) [%]	%Inh (PAK6) [%]	%Inh (PAK7) [%]	%Inh (PCTK1) [%]	%Inh (PCTK2) [%]	%Inh (PCTK3) [%]	%Inh (PDGFRA) [%]
COc1ccc(Nc2nccc(N3CCC(NC(=O)Nc4ccc5c(c4)OCO5)C3)n2)cc1 (stereo not drawn) [GSK1379745]	0	3	25	7	3	0	1	22	0	12	0	6	0	0	0	0	6	17	32	0
O=C(c1ccc(-c2cc(-c3c[nH]nc3-c3ccccn3)ccn2)cc1)N1CCCC1 [GW792479]	35	0	0	28	0	0	0	4	0	0	8	0	0	16	9	0	0	0	3	0
COc1ccc(-c2oc3ncnc(N)c3c2-c2ccc(OC)cc2)cc1 [SB-589132]	17	20	31	0	0	19	33	37	4	0	0	16	14	0	0	0	0	0	14	17
CC(C)(C)OC(=O)NC1CCCN(c2cc(-c3ccc4c(N)n[nH]c4c3)nc(N)n2)C1 (stereo not drawn) [GSK2286096]	3	13	2	0	0	2	0	9	27	0	0	1	0	0	0	0	4	6	17	0
Clc1cccc(-c2nc(Nc3ccncc3)c3ccccc3n2)c1 [GW873004]	36	0	23	14	0	3	0	0	30	0	0	0	37	16	0	0	0	0	0	0
O=C(CCO)NCCn1ccc2ncnc(Nc3ccc(Oc4cccc(C(F)(F)F)c4)c(Cl)c3)c21	18	0	0	0	0	0	6	0	0	0	0	2	28	0	0	0	0	0	0	0
COC(=O)c1cccc(NC(=O)NCCNc2ccnc(Nc3ccc(F)cc3)n2)c1 [GSK1379883]	0	0	17	0	0	11	9	0	0	4	0	0	0	0	0	0	0	0	0	0
Cl.c1ccc(Cn2ccc3cc(Nc4ncnc5ccccc45)ccc32)cc1 [GW275568]	12	5	28	0	9	24	0	10	20	1	12	13	0	9	8	35	0	16	18	2
Fc1ccc(-c2ncn(CCCNCc3ccccc3)c2-c2ccncc2)cc1	31	7	6	12	0	0	12	15	13	19	30	25	0	11	11	14	7	0	8	0
OCCOCCn1ccc2ncnc(Nc3ccc(Oc4cccc(Cl)c4)c(Cl)c3)c21	10	0	0	0	0	0	0	0	0	0	0	0	18	0	0	0	0	0	6	0
CCCc1ccc(S(=O)(=O)NC2CCN(c3ccnc(Nc4ccc(OC)cc4)n3)C2)cc1 (stereo not drawn) [GSK1379737]	1	10	15	39	0	0	43	30	0	100	11	9	100	0	0	0	0	0	0	0
CC(=O)Nc1n[nH]c2ncc(-c3ccccc3)cc12 [SB-548492]	20	25	5	8	19	7	3	100	24	9	0	32	0	4	12	0	3	7	4	51
